# Reference: PubChem BioAssay (EPA / NIEHS)
# Records with an inconclusive call do not appear. Activity calls are given as the source filed them. The calls were made as follows: active = hit-call score of the fitted dose curve at least 0.9, where 1 is the maximum; inconclusive = response in the unintended direction; inactive = score below 0.9.
# Experiments:
# [1] = system: NCBI gene 24521; assay: NVS_IC_rKATPCh: NovaScreen (NVS) Ion Channel Assay for rat Potassium Channel, ATP-Sensitive (KATPCh) (AID 2283319)
# How it was run: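 Rat cortical membranes; radioligand binding at ATP-sensitive K channel site, filter-based scintillation counting 2 h after dosing. Single-point duplicate screen at 25 uM, hits rerun in concentration-response up to 50 uM; loss of signal versus DMSO.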
# [2] = molecular target: Small conductance calcium-activated potassium channel protein 1 (Rattus norvegicus) (UniProt P70606); assay: NVS_IC_rKCaCh: NovaScreen (NVS) Ion Channel Assay for rat Potassium Channel, Ca2+ Act., VI (KCaCh) (AID 2283336)
# Chain of Small conductance calcium-activated potassium channel protein 1 (Rattus norvegicus) (P70606 whole entry, looked up): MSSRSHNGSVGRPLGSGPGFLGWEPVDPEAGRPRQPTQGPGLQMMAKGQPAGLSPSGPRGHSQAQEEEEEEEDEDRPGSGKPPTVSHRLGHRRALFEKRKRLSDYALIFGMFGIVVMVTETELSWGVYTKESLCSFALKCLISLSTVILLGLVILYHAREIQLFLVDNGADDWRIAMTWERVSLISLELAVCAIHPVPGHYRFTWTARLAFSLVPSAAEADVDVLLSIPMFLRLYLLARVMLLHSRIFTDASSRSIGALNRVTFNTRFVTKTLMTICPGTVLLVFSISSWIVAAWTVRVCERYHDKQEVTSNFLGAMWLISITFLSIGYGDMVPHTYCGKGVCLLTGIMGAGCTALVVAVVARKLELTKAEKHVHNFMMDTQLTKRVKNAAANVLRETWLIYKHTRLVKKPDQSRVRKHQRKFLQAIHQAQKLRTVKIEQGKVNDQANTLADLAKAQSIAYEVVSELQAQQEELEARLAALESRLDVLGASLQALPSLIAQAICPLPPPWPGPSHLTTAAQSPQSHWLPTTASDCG
# How it was run: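 Radioligand binding to rat forebrain membranes, cell-free, read 1 hour after dosing by filter-based scintillation counting. Compounds first run in duplicate at 25 uM, actives then in concentration series; loss of signal vs DMSO indicates displacement.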
# [3] = molecular target: bovine Gamma-Aminobutyric Acid Type A Receptor BDZ, alpha 5 site (GABARa5), GABRA5 (gene 523515) (UniProt Q08E50); assay: NVS_LGIC_bGABARa5: NovaScreen (NVS) Ligand-Gated Ion Channel Assay for bovine Gamma-Aminobutyric Acid Type A Receptor BDZ, alpha 5 site (GABARa5) (AID 2283323)
# Chain of bovine Gamma-Aminobutyric Acid Type A Receptor BDZ, alpha 5 site (GABARa5), GABRA5 (gene 523515) (Q08E50 whole entry, looked up): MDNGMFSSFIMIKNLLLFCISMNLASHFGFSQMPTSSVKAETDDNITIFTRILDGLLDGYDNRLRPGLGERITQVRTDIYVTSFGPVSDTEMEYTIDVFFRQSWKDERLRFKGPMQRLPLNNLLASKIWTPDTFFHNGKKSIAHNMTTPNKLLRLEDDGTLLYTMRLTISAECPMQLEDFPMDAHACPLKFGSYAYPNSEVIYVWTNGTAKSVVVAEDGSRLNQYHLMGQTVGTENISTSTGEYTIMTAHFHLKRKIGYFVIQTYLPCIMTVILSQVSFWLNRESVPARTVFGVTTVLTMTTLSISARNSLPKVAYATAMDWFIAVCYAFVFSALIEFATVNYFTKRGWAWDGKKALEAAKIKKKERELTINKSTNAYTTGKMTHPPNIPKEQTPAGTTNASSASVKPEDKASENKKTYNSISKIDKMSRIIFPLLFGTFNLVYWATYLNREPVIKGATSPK
# How it was run: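 Radioligand competitive displacement binding on bovine hippocampal membranes, read 1 hr after dosing by filter-based scintillation counting. Primary screen at 25 uM in duplicate; actives (e.g. ≥30% inhibition) then run in concentration-response up to 50 uM.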
# [4] = molecular target: human Serotonin, 5-Hydroxytryptamine Receptor 3 (5HT3), HTR3A (gene 3359) (UniProt P46098); assay: NVS_LGIC_h5HT3: NovaScreen (NVS) Ligand-Gated Ion Channel Assay for human Serotonin, 5-Hydroxytryptamine Receptor 3 (5HT3) (AID 2283325)
# Chain of human Serotonin, 5-Hydroxytryptamine Receptor 3 (5HT3), HTR3A (gene 3359) (P46098 whole entry, looked up): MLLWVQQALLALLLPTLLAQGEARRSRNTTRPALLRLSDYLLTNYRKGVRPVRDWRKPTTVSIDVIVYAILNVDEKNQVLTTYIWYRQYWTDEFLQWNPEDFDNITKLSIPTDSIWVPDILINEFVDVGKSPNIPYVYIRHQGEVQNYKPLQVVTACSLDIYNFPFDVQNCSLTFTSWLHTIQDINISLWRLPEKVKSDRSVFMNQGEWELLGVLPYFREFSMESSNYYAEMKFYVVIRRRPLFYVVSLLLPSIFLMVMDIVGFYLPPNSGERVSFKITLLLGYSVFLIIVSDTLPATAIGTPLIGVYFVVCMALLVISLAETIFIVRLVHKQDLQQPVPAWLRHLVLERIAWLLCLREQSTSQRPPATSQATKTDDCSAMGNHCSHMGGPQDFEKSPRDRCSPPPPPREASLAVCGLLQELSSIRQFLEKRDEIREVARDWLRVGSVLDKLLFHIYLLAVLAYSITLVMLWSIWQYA
# How it was run: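 Radioligand displacement binding to human 5-HT3 from HEK293 membranes, read by filter-based scintillation counting after 1 h. Screen at 25 uM in duplicate; chemicals passing threshold were retested in concentration-response up to 50 uM.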
# [5] = molecular target: rat Glycine Receptor, Strychnine-sensitive (GlyRStrySens), Glra1 (gene 25674) (UniProt P07727); assay: NVS_LGIC_rGlyRStrySens: NovaScreen (NVS) Ligand-Gated Ion Channel Assay for rat Glycine Receptor, Strychnine-sensitive (GlyRStrySens) (AID 2283341)
# Chain of rat Glycine Receptor, Strychnine-sensitive (GlyRStrySens), Glra1 (gene 25674) (P07727 whole entry, looked up): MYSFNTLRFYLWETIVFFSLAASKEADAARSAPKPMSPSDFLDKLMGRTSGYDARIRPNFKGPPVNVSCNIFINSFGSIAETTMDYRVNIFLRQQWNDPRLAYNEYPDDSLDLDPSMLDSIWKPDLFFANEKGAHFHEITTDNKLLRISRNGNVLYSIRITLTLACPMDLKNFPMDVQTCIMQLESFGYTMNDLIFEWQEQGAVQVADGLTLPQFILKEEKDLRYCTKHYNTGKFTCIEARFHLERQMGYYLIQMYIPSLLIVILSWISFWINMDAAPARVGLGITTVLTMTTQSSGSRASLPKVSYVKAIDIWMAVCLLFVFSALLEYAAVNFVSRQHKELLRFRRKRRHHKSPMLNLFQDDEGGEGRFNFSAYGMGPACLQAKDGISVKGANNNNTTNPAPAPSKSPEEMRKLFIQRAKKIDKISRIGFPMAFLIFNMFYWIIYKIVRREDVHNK
# Description: (§1) NVS_LGIC_rGlyRStrySens is a biochemical, single-readout assay that uses extracted gene-proteins from Rat spinal cord membranes in a tissue-based cell-free assay. Measurements were taken 1 hour after chemical dosing in a 48-well plate.NVS_LGIC_rGlyRStrySens is one of one assay component(s) measured or calculated from the NVS_LGIC_rGlyRStrySens assay. It is designed to make measurements of radioligand binding, a form of binding reporter, as detected with scintillation counting signals by Filter-based radiodetection technology.Data from the assay component NVS_LGIC_rGlyRStrySens was analyzed into 1 assay endpoint. This assay endpoint, NVS_LGIC_rGlyRStrySens, was analyzed in the positive analysis fitting direction relative to DMSO as the negative control and baseline of activity. Using a type of binding reporter, loss-of-signal activity can be used to understand changes in the binding as they relate to the gene Glra1. Furthermore, this assay endpoint can be referred to as a primary readout, because the performed assay has only produced 1 assay endpoint. To generalize the intended target to other relatable targets, this assay endpoint is annotated to the ion channel intended target family, where the subfamily is ligand-gated ion channel. […]
# [6] = molecular target: rat Gamma-Aminobutyric Acid Type A Receptor, Non-Selective (GABAR-NonSelective), Gabra1 (gene 29705) (UniProt P62813); assay: NVS_LGIC_rGABAR_NonSelective: NovaScreen (NVS) Ligand-Gated Ion Channel Assay for rat Gamma-Aminobutyric Acid Type A Receptor, Non-Selective (GABAR-NonSelective) (AID 2283326)
# Chain of rat Gamma-Aminobutyric Acid Type A Receptor, Non-Selective (GABAR-NonSelective), Gabra1 (gene 29705) (P62813 whole entry, looked up): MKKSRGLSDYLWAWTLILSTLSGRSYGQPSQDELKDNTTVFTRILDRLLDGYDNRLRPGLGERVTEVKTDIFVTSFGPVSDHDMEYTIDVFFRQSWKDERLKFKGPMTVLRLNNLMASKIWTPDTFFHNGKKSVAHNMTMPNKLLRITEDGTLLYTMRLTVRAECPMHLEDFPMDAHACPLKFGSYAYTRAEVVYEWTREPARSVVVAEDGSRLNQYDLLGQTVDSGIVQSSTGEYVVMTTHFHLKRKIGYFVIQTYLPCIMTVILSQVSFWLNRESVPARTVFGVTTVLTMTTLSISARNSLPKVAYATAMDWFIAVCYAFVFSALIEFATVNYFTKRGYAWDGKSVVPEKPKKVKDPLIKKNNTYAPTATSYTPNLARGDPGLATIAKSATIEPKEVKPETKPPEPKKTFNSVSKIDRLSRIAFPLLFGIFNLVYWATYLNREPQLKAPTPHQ
# Description: as §1, with “NVS_LGIC_rGABAR_NonSelective” for “NVS_LGIC_rGlyRStrySens”, “whole brain” for “spinal cord membranes”, “plate.NVS_LGIC_rGABAR_NonSelective” for “plate.NVS_LGIC_rGlyRStrySens”, “NVS_LGIC_rGABAR_NonSelective,” for “NVS_LGIC_rGlyRStrySens,”, “Gabra1.” for “Glra1.”
# [7] = molecular target: rat Glutamate, NMDA Agonist Site (GluNMDA), Grin1 (gene 24408) (UniProt P35439); assay: NVS_LGIC_rGluNMDA_Agonist: NovaScreen (NVS) Ligand-Gated Ion Channel Assay for rat Glutamate, NMDA Agonist Site (GluNMDA) (AID 2283327)
# How it was run: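 Rat forebrain membranes, radioligand binding in the agonist-site protocol; 1 h after dosing; filter-based scintillation counting. Single-concentration duplicate screen at 25 uM, then concentration-response up to 50 uM for actives; gain-of-signal vs DMSO.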
# [8] = molecular target: rat Glutamate, MK-801 Agonist Site (GluNMDA_MK801), Grin1 (gene 24408) (UniProt P35439); assay: NVS_LGIC_rGluNMDA_MK801_Agonist: NovaScreen (NVS) Ligand-Gated Ion Channel Assay for rat Glutamate, MK-801 Agonist Site (GluNMDA_MK801) (AID 2283340)
# How it was run: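 Radioligand binding at MK-801 site in rat forebrain membranes, 1.5 h incubation, filter-based scintillation counting. Initially 25 uM in duplicate; actives then run in concentration-response up to 50 uM, fitted for gain of signal versus DMSO.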
structure (smiles),measurement,setting,value
CC(=O)NC1(c2cccc(F)c2)CCN(CC[C@@]2(c3ccc(Cl)c(Cl)c3)CN(c3ccccc3)C(=O)CO2)CC1,AC50,[1],4.88 µM (active)
same,outcome,[2],inactive
O=C(OCCOCCOC(=O)c1ccccc1)c1ccccc1,outcome,[3],inactive
CCCCCCCC(=O)O,outcome,[3],inactive
same,outcome,[4],inactive
NC(=O)N(O)[C@@H]1C=C[C@H](Oc2cccc(Oc3ccc(F)cc3)c2)C1,outcome,[4],inactive
same,outcome,[5],inactive
CCN(CC)CCNc1ccc(CNC=O)c2sc3ccc(OC)cc3c(=O)c12,outcome,[6],inactive
CCCCCCCCCCCCc1ccccc1S(=O)(=O)O,AC50,[7],20.1 µM (active)
same,outcome,[8],inactive
Cc1cc(C)c(O)c(C)c1,outcome,[7],inactive
CN(C)C=O,outcome,[2],inactive
ClC1=C(Cl)C(Cl)(Cl)C(Cl)=C1Cl,outcome,[8],inactive
